Reference: the antibiotic and cytotoxicity screens of Wong et al. (2023)
The whole screen tested about 39,000 compounds, of which about 1,500 (3.8%) were called active. This is one part of a sample in which actives are shown more often than they occur.

test system: HSkMC (human skeletal muscle cells); test: cytotoxicity call (relative viability < 0.9); conditions: 10 µM

| Structure (SMILES) | cytotoxicity call |
| --- | --- |
| Cc1noc(C)c1S(=O)(=O)N(C)C[C@@H]1OCCCC[C@@H](C)Oc2ccc(NC(=O)Nc3ccccc3)cc2C(=O)N([C@@H](C)CO)C[C@@H]1C | inactive |
| COc1cccc(-c2ccc3c(c2)O[C@@H](CN(C)C(=O)C2CCOCC2)[C@@H](C)CN([C@@H](C)CO)S3(=O)=O)c1 | inactive |
| COc1ccc(S(=O)(=O)Nc2ccc3c(c2)C(=O)N([C@H](C)CO)C[C@H](C)[C@H](CN(C)S(=O)(=O)c2cn(C)cn2)OCCCC[C@H](C)O3)cc1 | inactive |
| C[C@@H]1CCCCO[C@H](CN(C)C(=O)Nc2ccccc2)[C@@H](C)CN([C@@H](C)CO)C(=O)c2cc(NC(=O)Cc3ccccc3)ccc2O1 | inactive |
| O=C1NCc2ccccc21 | inactive |
| COc1cccc2c1C(=O)c1c(O)c3c(c(O)c1C2=O)CC(O)(C(=O)CO)CC3OC1CC(N)C(O)C(C)O1 (configuration not stated) [listing 2 of 2 here] | active |
| C[C@H](CO)N1C[C@H](C)[C@H](CN(C)C(=O)Nc2ccc(C(F)(F)F)cc2)Oc2ccc(NC(=O)Nc3ccc(C(F)(F)F)cc3)cc2CC1=O | active |
| CC(C)N1CCOC[C@@]2(C1)CN(S(C)(=O)=O)CCO2 | inactive |
| COc1ccc(CN(C)C[C@@H]2Oc3ccc(NS(=O)(=O)c4cn(C)cn4)cc3C(=O)N([C@@H](C)CO)C[C@H]2C)cc1 | inactive |
| C[C@@H]1CCCCO[C@H](CN(C)C(=O)Nc2cccc3ccccc23)[C@@H](C)CN([C@H](C)CO)C(=O)c2cc(NS(=O)(=O)c3ccc(Cl)cc3)ccc2O1 | active |
| C[C@H]1CN([C@@H](C)CO)C(=O)Cc2cc(NC(=O)Cn3cnnn3)ccc2O[C@@H]1CN(C)S(=O)(=O)c1ccc(Cl)cc1 | inactive |
| C[N+](C)(CCOc1ccccc1)Cc1ccccc1.O=C([O-])c1cc2ccccc2cc1O | inactive |
| C[C@H]1NC(=O)[C@H](Cc2ccccc2)NC(=O)[C@@]23C(=O)N[C@@H](Cc4ccccc4)[C@@H]2[C@H](C)[C@@]2(C)O[C@H]2[C@H]3/C=C/C/C=C\CNC1=O | inactive |
| COc1ccc(COC[C@]23NC(=S)N(C(=O)c4ccccc4)[C@H](c4ccccc4O2)[C@H]3CO[Si](C)(C)C(C)(C)C)cc1 | inactive |
| C[C@@H]1CN([C@H](C)CO)C(=O)Cc2cc(NC(=O)Cc3ccccc3)ccc2O[C@H]1CN(C)S(=O)(=O)c1cccs1 | inactive |
| CS(=O)(=O)Nc1ccc2c(c1)[C@H]1C[C@H](CC(=O)NCc3ccc(-c4ccccc4)cc3)O[C@H](CO)[C@H]1O2 | inactive |
| C[C@@H]1CN([C@H](C)CO)C(=O)Cc2cc(NC(=O)Nc3ccc(C(F)(F)F)cc3)ccc2O[C@H]1CN(C)S(C)(=O)=O | inactive |
| CN(c1ncccc1CNc1nc(Nc2ccc3c(c2)CC(=O)N3)ncc1C(F)(F)F)S(C)(=O)=O | active |
| C[C@H](CO)N1C[C@H](C)[C@H](CN(C)S(C)(=O)=O)Oc2c(NC(=O)CCCCCC(=O)Nc3ccccc3N)cccc2C1=O | inactive |
| Cc1ccc(S(=O)(=O)N(C)C[C@H]2OCCCC[C@@H](C)Oc3ccc(NC(=O)Nc4ccc(F)cc4)cc3C(=O)N([C@@H](C)CO)C[C@@H]2C)cc1 | active |
| COc1ccc(NC(=O)N(C)C[C@@H]2Oc3ccc(NS(=O)(=O)c4c(C)noc4C)cc3C(=O)N([C@@H](C)CO)C[C@@H]2C)cc1 | inactive |
| O=C(O)c1cc(O)c(O)c(O)c1 [listing 1 of 2 here] | inactive |
| O=C(O)[C@]1(O)C[C@@H](O)[C@@H](O)[C@H](O)C1 | inactive |
| C[C@@H]1CN([C@H](C)CO)C(=O)c2cc(NC(=O)Cn3cnnn3)ccc2O[C@H]1CN(C)C(=O)Nc1ccc2c(c1)OCO2 | inactive |

| Structure (SMILES) | cytotoxicity call |
| --- | --- |
| C[C@@H]1CN([C@@H](C)CO)C(=O)Cc2cc(NC(=O)Nc3ccc(C(F)(F)F)cc3)ccc2O[C@@H]1CN(C)Cc1ccc2c(c1)OCO2 | active |
| C[C@@H]1CN([C@@H](C)CO)C(=O)c2cccc(NC(=O)Nc3cccc4ccccc34)c2O[C@@H]1CN(C)S(=O)(=O)c1cccs1 | inactive |
| CCN(CC)CCCCNc1ncc2cc(-c3cc(OC)cc(OC)c3)c(NC(=O)NC(C)(C)C)nc2n1 | active |
| Cc1ccc(S(=O)(=O)N[C@@H](Cc2ccccc2)C(=O)NCCn2cc(CCC(=O)NO)nn2)cc1 | inactive |
| Cc1noc(C)c1NC(=O)Nc1ccc2c(c1)C(=O)N([C@@H](C)CO)C[C@H](C)[C@@H](CN(C)Cc1ccc3c(c1)OCO3)OCCCC[C@@H](C)O2 | inactive |
| Nc1ncnc2c1c(-c1ccc(Cl)cc1)nn2-c1cccc(-c2cnnn2Cc2cccc(-c3ccccc3)c2)c1 | active |
| Cc1cc(C(=O)c2cc3cc(Cl)ccc3o2)ccc1Cl | inactive |
| Oc1ccc(Cl)c2cccnc12 [listing 1 of 2 here] | inactive |
| C[C@H]1CN([C@@H](C)CO)C(=O)c2cc(Br)cnc2O[C@@H]1CN(C)S(C)(=O)=O | inactive |
| C[C@H]1CN([C@@H](C)CO)C(=O)c2cc(NC(=O)Nc3ccc(C(F)(F)F)cc3)ccc2O[C@@H]1CN(C)C(=O)NC1CCCCC1 | inactive |
| COc1cccc2c1C(=O)c1c(O)c3c(c(O)c1C2=O)C[C@](O)(C(C)=O)C[C@H]3O[C@H]1C[C@@H](N)[C@@H](O)[C@@H](C)O1 | active |
| C[C@@H]1CCCCO[C@@H](CN(C)Cc2ccc(Cl)c(Cl)c2)[C@H](C)CN([C@@H](C)CO)C(=O)c2cc(NC(=O)c3ccccc3)ccc2O1 | active |
| CN(C)C(=O)c1cccc(-c2cccc(-c3nc(C(=O)NC4CCCCC4)cc4c3[C@@H](CCO)N([S@](=O)C(C)(C)C)C4)c2)c1 | inactive |
| C[C@@H]1CN([C@H](C)CO)S(=O)(=O)c2ccc(C#C[C@@H](C)O)cc2O[C@H]1CN(C)C | inactive |
| O=C(C[C@@H]1C[C@@H]2c3cc(NS(=O)(=O)c4ccccc4)ccc3O[C@@H]2[C@H](CO)O1)NCC(F)(F)F | inactive |
| Cc1ccc(S(=O)(=O)N(C)C[C@@H]2Oc3c(NC(=O)c4ccncc4)cccc3C(=O)N([C@H](C)CO)C[C@@H]2C)cc1 | inactive |
| COc1ccc(NC(=O)Nc2ccc3c(c2)CC(=O)N([C@@H](C)CO)C[C@@H](C)[C@H](CN(C)Cc2ccc(-c4ccccc4)cc2)O3)cc1 | inactive |
| Cc1ccc(S(=O)(=O)Nc2ccc3c(c2)C(=O)N([C@H](C)CO)C[C@H](C)[C@@H](CN(C)C(=O)CCC(F)(F)F)OCCCC[C@H](C)O3)cc1 | inactive |
| COc1ccc(S(=O)(=O)Nc2ccc3c(c2)C(=O)N([C@H](C)CO)C[C@H](C)[C@@H](CN(C)C(=O)c2ccccc2)OCCCC[C@H](C)O3)cc1 | inactive |
| COc1ccc([Si](C)(C)[C@H]2[C@H](CC(=O)N3Cc4ccccc4C[C@H]3CO)O[C@@]3(C(=O)N(Cc4cccc(N5CCC5=O)c4)c4ccccc43)[C@@H]2C)cc1 | inactive |
| C[C@H]1CN([C@@H](C)CO)S(=O)(=O)c2ccc(C#CC(C)(C)O)cc2O[C@H]1CN(C)C(=O)C1CCCCC1 | inactive |
| COc1ccc(NC(=O)Nc2ccc3c(c2)C(=O)N([C@H](C)CO)C[C@H](C)[C@H](CN(C)Cc2ccc(C(=O)Nc4ccccc4N)cc2)OCCCC[C@@H](C)O3)cc1 | inactive |
| C[C@@H]1CN([C@H](C)CO)C(=O)Cc2cc(NC(=O)Nc3ccc4c(c3)OCO4)ccc2O[C@@H]1CN(C)Cc1ccc(C(F)(F)F)cc1 | active |
| C[C@H]1CN([C@@H](C)CO)C(=O)Cc2cc(NC(=O)Nc3ccc(C(F)(F)F)cc3)ccc2O[C@H]1CN(C)S(=O)(=O)c1ccc(Cl)cc1 | active |

| Structure (SMILES) | cytotoxicity call |
| --- | --- |
| Cc1cc(C(=O)Nc2cccc3c2O[C@@H](CN(C)C(=O)Nc2ccccc2)[C@@H](C)CN([C@@H](C)CO)C3=O)n(C)n1 | inactive |
| C[C@H]1CN([C@@H](C)CO)C(=O)Cc2cc(NC(=O)Nc3ccc(F)cc3)ccc2O[C@H]1CN(C)CC1CCCCC1 | active |
| C[C@H]1CN([C@@H](C)CO)C(=O)c2cc(NC(=O)Nc3ccc(F)cc3)ccc2O[C@H]1CN(C)CC1CCCCC1 | inactive |
| C[C@@H]1CCCCO[C@H](CN(C)C(=O)Nc2ccc(F)cc2)[C@@H](C)CN([C@@H](C)CO)C(=O)c2cc(NC(=O)c3ccccc3)ccc2O1 | inactive |
| O=C(O)c1cc(O)c(O)c(O)c1 [listing 2 of 2 here] | active |
| NCc1ccc2nsnc2c1 | inactive |
| CCOC(=O)c1cc2c(c(-c3cccc(-c4cccc(F)c4)c3)n1)[C@H](CCO)N(S(=O)C(C)(C)C)C2 (some centres not stated) | inactive |
| C[C@@H]1CN([C@@H](C)CO)C(=O)c2cccc(NC(=O)Nc3ccc(F)cc3)c2O[C@@H]1CN(C)Cc1ccc(C(F)(F)F)cc1 | inactive |
| C[C@H]1CN([C@@H](C)CO)C(=O)c2cc(/C=C/c3ccccc3)cnc2O[C@@H]1CN(C)S(=O)(=O)c1cn(C)cn1 | inactive |
| Oc1ccc(Cl)c2cccnc12 [listing 2 of 2 here] | active |
| C[C@@H]1CN([C@@H](C)CO)C(=O)c2cc(-c3cccc(C#N)c3)cnc2O[C@@H]1CN(C)C(=O)C1CCOCC1 | inactive |
| COCCOC(=O)N1C(=O)[C@@]2(c3cc(C#Cc4ccc(OC)cc4)ccc31)[C@H](c1ccccc1OCCO)N1[C@H](c3ccccc3)[C@H](c3ccccc3)OC(=O)[C@H]1[C@@H]2C(=O)N1CCN(c2ncccn2)CC1 | inactive |
| C[C@H](CO)N1C[C@H](C)[C@@H](CN(C)Cc2ccc(-c3ccccc3)cc2)Oc2ccc(NC(=O)Cc3cn(C)c4ccccc34)cc2C1=O | inactive |
| CC(C)CC#Cc1cnc2c(c1)C(=O)N([C@@H](C)CO)C[C@@H](C)[C@H](CN(C)S(=O)(=O)c1cn(C)cn1)O2 | inactive |
| C[C@H](CO)N1C[C@H](C)[C@H](CN(C)Cc2ccc(-c3ccccc3)cc2)Oc2ccc(NS(=O)(=O)c3ccccc3)cc2CC1=O | inactive |
| COc1cccc2c1C(=O)c1c(O)c3c(c(O)c1C2=O)CC(O)(C(=O)CO)CC3OC1CC(N)C(O)C(C)O1 (configuration not stated) [listing 1 of 2 here] | inactive |
| C[C@H](CO)N1C[C@H](C)[C@@H](CN(C)C(=O)Nc2cccc3ccccc23)Oc2c(NC(=O)c3nc4ccccc4s3)cccc2C1=O | active |
| COc1ccc(S(=O)(=O)Nc2ccc3c(c2)CC(=O)N([C@H](C)CO)C[C@@H](C)[C@@H](CN(C)C)O3)cc1 | inactive |
| C[C@@H]1CN([C@@H](C)CO)C(=O)c2cc(NC(=O)Nc3ccc(C(F)(F)F)cc3)ccc2O[C@H]1CN(C)Cc1ccc(-c2ccccc2)cc1 | active |
| CC(C)NC(=O)Nc1ccc2c(c1)C(=O)N([C@H](C)CO)C[C@@H](C)[C@@H](CN(C)Cc1ccc(Oc3ccccc3)cc1)O2 | inactive |
| C[C@@H]1CN([C@@H](C)CO)C(=O)c2c(c3ccccc3n2C)-c2ccccc2CO[C@@H]1CN(C)S(=O)(=O)c1ccc(C(F)(F)F)cc1 | inactive |
| Cn1cnc(S(=O)(=O)N2C[C@H](O)COC[C@@H]3O[C@H](CC(=O)NCc4ccc(F)cc4)CC[C@H]32)c1 | inactive |
| C[C@@H]1CN([C@H](C)CO)C(=O)Cc2cc(NC(=O)Nc3ccc(C(F)(F)F)cc3)ccc2O[C@H]1CN(C)Cc1ccc(C(=O)O)cc1 | inactive |
| COc1ccc(NC(=O)N(C)C[C@@H]2Oc3ccc(NC(=O)CCCCCC(=O)Nc4ccccc4N)cc3C(=O)N([C@@H](C)CO)C[C@@H]2C)cc1 | inactive |
